Source: PubChem BioAssay (NCATS)
Values joined by “and” are separate entries in the source; they are usually repeats but may differ in a detail not shown here. Equal entries are not always repeated. Inconclusive results are not listed. Some compounds were tested as several samples or in several runs, with calls that do not always agree. Unmarked numbers belong to inactive results. Active and inactive are the calls of the source. Calls follow the shape of the dose curve; as a rule, active = well fitted cell-killing curve with a large enough effect; inconclusive = small, poorly fitted or top-dose-only effect, or effect the other way; inactive = no such curve, though single readings can be large or run the other way.

experiment: Viability qHTS for spleen associated tyrosine kinase inhibitor (SYKi) drug resistant MV4-11 cells (AID 1963824); settings: SYKi-resistant MV4-11 viability, CellTiter-Glo, 72 h; series mostly up to 45 µM; viability, % of control: at the top concentration; also: nearly all actives have a fitted effect of over 35% in size
Text: Department of Medicine, Hematology/Oncology
University Hospital Frankfurt, Germany.
Trials have shown promising clinical activity of the selective SYK inhibitor entospletinib in patients with high expressing HOXA9/MEIS1 acute leukemias. As the development of resistance mechanisms is a common problem in the use of targeted drugs, we performed a chemical library screen to identify drug sensitivities in SYK inhibitor resistant AML cells. […] Glucocorticoids are potent immunosuppressants which work in part by inhibiting the transcription of cytokine genes.
Described herein is a viability screen to look for activity in the SYK inhibitor drug resistant cell line against four NCATS compound libraries (MIPE 5.0, NPC, NPACT, and Kinase) totaling 11372 compounds. Active hits were reacquired for confirmation and further secondary assay testing.
SEQUENCE No. (e.g., 1, 2, 3, etc.); […] (e.g., Cells, Incubation, Reagent, etc.); VALUE; DESCRIPTION.
1; Media; 2uL; white, solid-bottom Corning assay plate.
2; Compounds; 23nL; Echo acoustic dispenser.
3; Cell; 5uL; 500 cells per well.
4: Incubation; 72hr; 37 C, 5% CO2, 95% humidity.
5; Reagent; 3uL; CellTiter-Glo reagent (Promega).
6; Incubation; 10min; room temperature.
7; Detection; Luminescence; ViewLux plate reader (PerkinElmer).
NOTES (numbers refer to Sequence numbers above
1. Quantitative high-throughput screening (qHTS) of small molecule compounds was conducted on drug resistant SYKi MV4-11 cell line.
2. Twenty-three nanoliter of small molecule compounds were added to each assay plates using the Echo acoustic dispenser (Beckman Coulter).
3. Cells were seeded into the assay plates at a final density of 500 cells in 5uL of media per well using the Multidrop Combi dispenser.
4. Plates were covered with stainless steel gasketed lids and incubated for 72 hours at standard cell culture conditions.
5. Viability was assessed by adding 3uL of CellTiter-Glo detection reagent (Promega).
6. Plates were covered with gasket lids and incubated for 10 minutes at room temperature.
7. Luminescence was measured on a ViewLux plate reader (PerkinElmer).
Potency is read from the fitted curve at half-maximal effect.

Row | SMILES | Potency | viability, % of control
1 | CCCCCCCOc1cc2c(cc1/C(C)=C/c1ccc(C(=O)O)cc1)C(C)(C)CCS2(=O)=O | 11.6 µM (active) | –
2 | CC/C(=C(/c1ccc(/C=C/C(=O)O)cc1)c1ccc2[nH]ncc2c1)c1ccc(F)cc1Cl | 16.6 µM (active) | –
3 | CC(=O)OCC(=O)[C@@]1(O)[C@H](OC(C)=O)C[C@H]2[C@@H]3CCC4=CC(=O)C=C[C@]4(C)[C@@]3(F)[C@@H](O)C[C@@]21C | – | 82.5%
4 | CCCOc1ccc(CCc2nc3cc(-c4c(C)noc4C)ccc3n2CCN2CCOCC2)cc1 | 5.25 µM (active) | –
5 | N#CNC(=NCCCCCCOc1ccc(Cl)cc1)Nc1ccncc1 | 0.0042 µM (active) | –
6 | CC1=CC(=O)CC(C)(C)C1CO[C@@H]1O[C@H](CO)[C@@H](O)[C@H](O)[C@H]1O (stereo not given in full) | – | 104%
7 | CCN(CC)CCOC(=O)C(c1ccccc1)C1CCCCC1 (stereo not given) | – | 1.52%
8 | COc1cc(Br)c(S(=O)(=O)Nc2ccc(Cl)c(O[C@@H]3CCN(C)C3)c2)cc1OC | 6.51 µM (active) | –
9 | CC(=O)Nc1ccc(OC(=O)c2ccccc2OC(C)=O)cc1 | – | 81.5%
10 | CC(C)(O)c1coc(S(=O)(=O)NC(=O)Nc2c3c(cc4c2CCC4)CCC3)c1 | – | 73.1%
11 | C[C@@H]1O[C@@H](O[C@H]2[C@H](OC(=O)[C@]34CCC(C)(C)C[C@H]3C3=CCC5[C@@]6(C)C[C@@H](O)[C@@H](O)[C@@](C)(CO)C6[C@H](O)C[C@@]5(C)[C@]3(C)CC4)OC[C@H](O)[C@@H]2O)[C@H](O)[C@H](O)[C@H]1O[C@@H]1OC[C@@H](O)[C@H](O[C@H]2O[C@H](C)[C@@H](O)[C@H](O)[C@@H]2O)[C@H]1O (stereo not given in full) | – | 77.9% [at 9.25 µM]
12 | COc1ccc2cc3[n+](cc2c1OC)CCc1cc2c(cc1-3)OCO2 | 1.68 µM (active) and 934 nM (active) | –
13 | CC(C)=CCC(O)/C(C)=C/CO[C@@H]1O[C@H](CO)[C@@H](O)[C@H](O)[C@H]1O (stereo not given in full) | – | 91.2%
14 | CC1(CO)CC(O)C2(C)CCC3(C)C(=CCC4C5(C=O)CCC(OC6OC(C(=O)O)C(O)C(O)C6OC6OC(C(=O)O)C(O)C(O)C6O)C(C)(C)C5CCC43C)C2C1 (stereo not given) | – | 98.3% [at 9.25 µM]
15 | COC(=O)C1(C)c2[nH]c3ccccc3c2CCN1C(=O)CCl (stereo not given) | 2.91 µM (active) | –
16 | C[C@@H]1CN(c2c(F)c(F)c3c(=O)c(C(=O)O)cn(C4CC4)c3c2F)C[C@H](C)N1 | 4.61 µM (active) | 79.8% [at 9.25 µM]
17 | CC(C)=CCC[C@](C)(O[C@@H]1O[C@H](CO[C@@H]2O[C@H](CO)[C@@H](O)[C@H](O)[C@H]2O)[C@@H](O)[C@H](O)[C@H]1O)C1CC[C@]2(C)[C@@H]1[C@H](O)CC1[C@@]3(C)CC[C@H](O[C@@H]4O[C@H](CO)[C@@H](O)[C@H](O)[C@H]4O[C@@H]4O[C@H](CO)[C@@H](O)[C@H](O)[C@H]4O)C(C)(C)[C@@H]3CC[C@]12C (stereo not given in full) | – | 69.6% [at 9.25 µM]
18 | Cn1c(=O)c2c(ncn2CCO)n(C)c1=O | – | 81.2%
19 | Cc1cc(C(=O)Nc2nc3cccc(Cl)c3n2C2CCCCN(C(=O)/C=C/CN(C)C)C2)ccn1 (stereo not given) | 8.2 µM (active) | –
20 | C=C1CC2C3(C)C(O)CC(=O)C(C)(C)C3C(OC(C)=O)C(OC(C)=O)C2(C)C2C(=O)OC(C)(C(=O)OC)C(=O)C12C (stereo not given) | – | 90.5% [at 17.3 µM]

Row | SMILES | Potency | viability, % of control
21 | Nc1nc(COC(=O)c2ccc([N+](=O)[O-])cc2)nc(Nc2ccccc2)n1 | – | 40.7%
22 | CC1(C)CC[C@]2(C(=O)O[C@@H]3O[C@H](CO)[C@@H](O)[C@H](O)[C@H]3O)CC[C@]3(C)C(=CCC4[C@@]5(C)CC[C@H](O[C@@H]6O[C@H](C(=O)O)[C@@H](O)[C@H](O)[C@H]6OC6OC(CO)C(O)C(O)C6O)C(C)(C)C5CC[C@]43C)[C@@H]2C1 (stereo not given in full) | – | 91% [at 9.25 µM]
23 | O=C1NC(c2cccc([N+](=O)[O-])c2)=CCN1c1ccccc1O | – | 61.4% [at 17.3 µM]
24 | CN1CCC(=C2c3ccccc3C=Cc3ccccc32)CC1 | 18.8 µM (active) | –
25 | NCC(CNc1nc(Nc2cccc(NC(=O)N3CCCC3)c2)ncc1I)C(=O)c1cccs1 (stereo not given) | 0.231 µM (active) | –
26 | O=C(O)c1ccc(NC(=O)[C@H](CC2CCCC2)n2cnc(C(F)(F)F)c2)nc1 | 2.91 µM (active) | –
27 | CC(C)C(NC(=O)c1ccc(O)cc1)C(=O)N1CCCC1C(=O)Nc1c(O)cccc1C(=O)O (stereo not given) | – | 78.5% [at 17.3 µM]
28 | CCCCC(CC)COC(=O)c1ccccc1O (stereo not given) | 5.96 µM (active) | –
29 | Clc1cccc(Cl)c1NC1=NCCN1 | – | 93.4%
30 | COC(=O)C1=COC(O[C@@H]2O[C@H](COC(=O)/C=C/c3ccc(O)cc3)[C@@H](O)[C@H](O)[C@H]2O)C2C(CO)=CCC12 (stereo not given in full) | – | 97.5% [at 17.3 µM]
31 | COc1ccc2c(c1)c(CC(=O)O)c(C)n2C(=O)c1ccc(Cl)cc1 | – | 105%
32 | CC[C@@H](C)[C@H](NC(=O)[C@H](CC1CCCCC1)NC(=O)c1ccno1)C(=O)N1CCC2(CCc3ccccc32)CC1 | 18.4 µM (active) | –
33 | C[C@]12C[C@@H](O)[C@@H]3C[C@@]1(O[C@@H]1O[C@H](CO)[C@@H](O)[C@H](O)[C@H]1O)[C@]3(COC(=O)c1ccccc1)C(=O)O2 | – | 98.4% [at 17.3 µM]
34 | COC(=O)CC[C@H](NC(=O)[C@H](CC(C)C)NC(=O)OCc1ccccc1)C(=O)N[C@@H](Cc1cnc[nH]1)C(=O)N[C@@H](CC(=O)OC)C(=O)CF | – | 91.2% [at 9.25 µM]
35 | CO[C@@]1(NC(=O)CSC[C@@H](N)C(=O)O)C(=O)N2C(C(=O)O)=C(CSc3nnnn3C)CS[C@@H]21 | – | 104%
36 | OCCN1C[C@H](O)[C@@H](O)[C@H](O)[C@H]1CO | inactive | –
37 | Nc1ccc(C(=O)O)cc1 | – | 84.3%
38 | CCC(CC)CC1(C(=O)Nc2ccccc2SC(=O)C(C)C)CCCCC1 | – | 91.4%
39 | Cc1ccc(S(=O)(=O)NC(=O)NC2CCCCC2)cc1 | – | 103%
